Source: PubChem
A selection: hits, their analogues and other compounds. The true share with any hit is near 3.4%.
EBV LMP1 NFkB = EBV LMP1-driven NF-kappaB luciferase reporter inhibitors, primary screen, cell-based, luminescence, single point; hit rate 0.69% among 350,000; inhibition, % at 12.5 µM; LMP1-induced NF-kappaB luciferase reporter cells; AID 504558, 2011; in the data active means inhibition above about 41%; inconclusive means no clear call, values can overlap the other calls;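 further: 0% = neutral control wells and 100% = reference inhibitor control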
TWEAK Fn14 block = inhibitors of TWEAK-Fn14 signaling, primary screen, luciferase reporter cells, uHTS. TWEAK-stimulated Fn14 reporter cells, luciferase luminescence, 8 h. inhibition, % at 10 µM. hit rate 2% among 360,000. AID 1159606, 2016; in the data active means inhibition above about 50%
TROY NFkB inh = inhibitors of TROY-driven NF-kB signaling, primary screen, Q293 LMP1-TROYcd cells, NF-kB luciferase, uHTS. hit rate 0.98% among 360,000. Q293 LMP1-TROYcd NF-kB luciferase reporter, 4 h. inhibition, % at 10 µM;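 active means compounds whose plate-normalised and pattern-corrected inhibition of the luciferase reporter signal at the single screening dose is 50% or more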
TRPM1 prom inh = inhibitors of MITF-dependent TRPM1 promoter reporter, primary screen, cell-based, SK-MEL-5, single point, luciferase; SK-MEL-5 TRPM1 promoter luciferase, 24 h; inhibition, % at 12.5 µM; hit rate 0.83% among 330,000;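 active means mean inhibition across replicates of 60% or more, whatever share of single replicates reaches that level; inconclusive means some that reach 60%, reason not given; inactive means mean inhibition across replicates below 60%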
HIF-2a inh = HIF-2a reporter inhibitors, primary screen, luminescence, 786-0 RCC cells | 786-0 RCC cells HIF-2a reporter, luciferase luminescence, overnight | inhibition, % at 18.8 µM | hit rate 0.72% among 360,000;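 active means inhibition of the luminescence signal of 40% or more relative to plate controls, in a single-dose primary screen at 18.75 µM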
Shn3 inh set2 = reduction of Shn3 3'UTR firefly luciferase signal, primary screen, Schnurri-3 inhibitor project, cell-based, Clone20 osteoblasts, set 2; inhibition, % at 12.5 µM; Clone20 osteoblast Shn3 3'UTR firefly luciferase, 24 h; hit rate 0.52% among 360,000; AID 588674, 2011;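 active means mean inhibition of at least 75% with every replicate also reaching 75%; inconclusive means mean inhibition at least 75% but some replicate below; inactive means mean inhibition below 75%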;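 further: 0% = median of neutral control wells and 100% = pilot-screen positive control compound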
Mdm2 MdmX conf = retested Mdm2-MdmX interaction blockers, confirmation, cell-based, luminescence, single concentration, set 2; inhibition, % at 8 µM; hit rate 99% among 740; SaOS-2 split-luciferase Mdm2/MdmX complementation; shares compounds with HIF-2a inh;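 active means mean inhibition of the luminescence signal across two replicates at or above 26 percent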
Target sequence (O15151 whole entry, looked up): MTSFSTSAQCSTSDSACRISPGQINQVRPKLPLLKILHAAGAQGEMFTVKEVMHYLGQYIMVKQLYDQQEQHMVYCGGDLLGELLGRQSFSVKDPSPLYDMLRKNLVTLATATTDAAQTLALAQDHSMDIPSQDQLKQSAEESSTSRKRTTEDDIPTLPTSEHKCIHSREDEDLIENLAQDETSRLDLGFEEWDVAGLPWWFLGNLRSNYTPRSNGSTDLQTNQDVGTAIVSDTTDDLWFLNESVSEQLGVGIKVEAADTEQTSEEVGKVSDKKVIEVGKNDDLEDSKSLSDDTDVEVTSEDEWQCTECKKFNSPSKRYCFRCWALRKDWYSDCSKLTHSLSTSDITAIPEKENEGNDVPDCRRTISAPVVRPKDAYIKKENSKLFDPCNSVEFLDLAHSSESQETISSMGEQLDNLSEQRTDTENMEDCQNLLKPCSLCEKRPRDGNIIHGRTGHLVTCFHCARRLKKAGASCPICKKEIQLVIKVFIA
Target sequence (Q00987 whole entry, looked up): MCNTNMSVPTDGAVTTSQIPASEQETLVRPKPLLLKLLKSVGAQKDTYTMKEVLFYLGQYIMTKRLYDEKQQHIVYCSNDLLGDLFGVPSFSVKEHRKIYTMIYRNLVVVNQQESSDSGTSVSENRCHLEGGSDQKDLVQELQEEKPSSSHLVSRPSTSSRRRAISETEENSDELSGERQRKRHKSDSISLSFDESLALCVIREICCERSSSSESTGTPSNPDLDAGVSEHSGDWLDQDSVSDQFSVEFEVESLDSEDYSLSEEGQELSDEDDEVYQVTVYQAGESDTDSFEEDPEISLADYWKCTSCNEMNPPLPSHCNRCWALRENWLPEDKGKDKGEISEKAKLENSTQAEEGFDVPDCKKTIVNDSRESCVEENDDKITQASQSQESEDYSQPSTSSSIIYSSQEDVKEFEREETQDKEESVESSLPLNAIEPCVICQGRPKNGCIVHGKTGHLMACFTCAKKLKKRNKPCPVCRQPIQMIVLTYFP
HIF-2a inh conf = HIF-2a reporter inhibitor retest, confirmation, luminescence, 786-0 RCC cells; shares compounds with HIF-2a inh; HIF-2a luciferase reporter luminescence, overnight; inhibition, % at 18.8 µM; hit rate 56% among 1,800;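 active means mean inhibition across four replicates of at least 40 percent at the single tested concentration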
HIF-1a counter = HIF-1a luciferase reporter signal reduction – MiaPaCa-2 cells, single concentration, counter-screen for HIF-2a inhibitor project, confirmation. hit rate 72% among 1,800. AID 651589, 2012. shares compounds with HIF-2a inh. inhibition, % at 18.8 µM. MiaPaCa-2 HIF-1a luciferase reporter, desferoxamine, overnight;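 active means mean inhibition of the reporter signal across four replicates at the single tested dose of 50% or more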
* = called active by the depositor; ? = inconclusive; nt = no result shown.

SMILES | EBV LMP1 NFkB | TWEAK Fn14 block | TROY NFkB inh | TRPM1 prom inh | HIF-2a inh | Shn3 inh set2 | HIF-2a inh conf | HIF-1a counter | others
C#CCN(C[C@@H]1[C@@H](OC(=O)Nc2cccs2)[C@@H](OC(=O)Nc2cccs2)Cn2c(=O)ccc(=O)n21)S(=O)(=O)c1ccc(C)cc1 | -38 | 108* | 73* | nt | 97* | -12 | 96* | 108*
CN(C)c1ccc(/C=N/NC(=S)NCc2ccco2)cc1 | 2 | -13 | -31 | -37 | -60 | -34 | nt | nt
Cc1cc2nc(Sc3c([N+](=O)[O-])nc(C)n3Cc3ccccc3)[nH]c2cc1C | -19 | 84* | 32 | 9 | 53* | -41 | 17 | 32
CCOC(=O)C(C)(C)N(Cc1cccc(C)c1)S(=O)(=O)c1ccc(Cl)c([N+](=O)[O-])c1 | 5 | 5 | -3 | 25 | 64* | 11 | 27 | 100*
Cc1ccc(OCC(=O)Nc2ccc(N3CCN(C(=O)c4ccco4)CC3)cc2)cc1C | 13 | 34 | 41 | 6 | 9 | 30 | nt | nt
Cc1c2cnccc2c(C)c2c1oc1ccccc12 | -18 | -103 | -56 | -8 | -151 | 23 | nt | nt
Cc1ccc(NC(=O)Cn2ncc(Cl)c(Cl)c2=O)cc1S(=O)(=O)N1CCCCC1 | -12 | 86* | 84* | 97* | 94* | 47 | 57* | 103* | Mdm2 MdmX conf=103*
CC(=O)Nc1ccc(NC(=O)c2nc(S(=O)(=O)Cc3cccc(C)c3)ncc2Cl)cc1 | 7 | 70* | 75* | 49 | -23 | 97* | nt | nt | Mdm2 MdmX conf=103*
Cc1ccc2[nH]c3c(c2c1)CCCC3NCCO (stereo not drawn) | 1 | 5 | 4 | -6 | 13 | -3 | nt | nt
COC(=O)c1cccc(NC(=O)NC(=O)c2ccccc2Cl)c1 | 37 | -14 | -17 | 59 | 57* | 23 | 64* | -68
Cc1ccc(OCC(=O)OCC(=O)NC2CCCCCC2)cc1C | 1 | -2 | -6 | nt | 11 | 14 | nt | nt
COC(=O)C(=Cc1ccc(OCc2ccc([N+](=O)[O-])cc2)c(OC)c1)C(=O)OC | 13 | 91* | 57* | 30 | 81* | 12 | 82* | 101*
COc1ccccc1N(C(=O)CCl)c1cn(C(C)=O)c2ccccc12 | 28 | 73* | -13 | 63* | 48* | 48 | 44* | 49 | Mdm2 MdmX conf=103*
COc1ccc(C)cc1N1C(=N)/C(=C2/Nc3ccccc3S2)C(c2ccccc2)C1=O (stereo not drawn) | -4 | 31 | 7 | 3 | 83* | 53 | -11 | 88*
CCn1c(C)nc2cc(C(=O)NNC(=O)[C@@H](NC(=O)c3cc(OC)cc(OC)c3)C(C)C)ccc21 | 9 | -2 | -10 | 10 | 3 | 5 | nt | nt
O=c1c(Cl)c(N2CCCCC2)cnn1-c1nc2ccccc2[nH]1 | 78* | 104* | 82* | 64* | 70* | 44 | 79* | 86*
N#Cc1c(NC(=O)CSc2ncn[nH]2)sc2c1CCCCC2 | 36 | 75* | 46 | 80* | 90* | 60 | 96* | 70*
COc1ccc(C(=O)Nn2c(SCC(=O)NCC3CCCO3)nc3ccccc3c2=O)cc1 (stereo not drawn) | 39 | 95* | 78* | -2 | 49* | 53 | 60* | 49
N#Cc1c(NC(=O)CSc2nc(N)cc(=O)[nH]2)sc2c1CCCCCC2 | 3 | 16 | 13 | 21 | 4 | 58 | nt | nt
Cc1ccc(C(=O)Nc2cccc(NC(=O)c3ccc(C)o3)n2)o1 | -3 | -19 | -20 | 9 | -31 | 4 | nt | nt
O=C(NCc1ccco1)c1nc2c(nnn2Cc2ccccc2Cl)c(=O)[nH]1 | 31 | 85* | 85* | 72* | 45* | 11 | 57* | 106*
C(=NN1CCCCCC1)c1ccc2ccccc2n1 | 84* | 104* | 87* | 93* | 87* | 86* | 97* | 103*
CC1(C(=O)Nc2nccs2)CCN1C(=O)C1(c2ccccc2)CC1 (stereo not drawn) | nt | 26 | -3 | nt | -6 | -3 | nt | nt
Cc1ccc(-n2nc3c(=O)n(CC(=O)NCCc4cccs4)nc(C)c3c2C)cc1 | 13 | 21 | 21 | 26 | 9 | 24 | nt | nt
COc1ccc(NC(=O)N(C)C[C@H]2OCCCC[C@H](C)Oc3ccc(NC(=O)Nc4ccc5c(c4)OCO5)cc3C(=O)N([C@@H](C)CO)C[C@@H]2C)cc1 | 7 | 6 | 4 | nt | 9 | 3 | nt | nt
SMILES | EBV LMP1 NFkB | TWEAK Fn14 block | TROY NFkB inh | TRPM1 prom inh | HIF-2a inh | Shn3 inh set2 | HIF-2a inh conf | HIF-1a counter | others
Oc1ccc(-c2cc(-c3ccc(O)cc3)nc(-c3ccccc3)n2)cc1 | -1 | 44 | 54* | 1 | 66* | -3 | -32 | 104*
CC1CCN(c2ccc(-c3cccc(NC(=O)C(F)(F)F)c3)nn2)CC1 | 80* | 101* | 83* | 28 | 88* | 83 | 94* | 93*
Cc1ccccc1-c1nnc(SCC(=O)NC2CCCC2)n1C | 5 | -8 | -2 | -3 | 8 | 42 | nt | nt
O=C(CCNC(=O)c1ccc(Cl)cc1)Nc1ccccc1N1CCCCC1 | -8 | 21 | 9 | -21 | 6 | 8 | nt | nt
O=C(CCl)Nc1ccc(-c2ccccc2)cc1 | 11 | 32 | -42 | 65* | 15 | 45 | nt | nt | Mdm2 MdmX conf=102*
O=C(Nc1ccc(S(=O)(=O)NC2=NCCCCC2)cc1)c1ccc([N+](=O)[O-])s1 | 3 | -2 | 12 | 89* | 60* | 11 | 21 | 106*
COc1ccc(CC(N)c2csc(Nc3ccc(S(C)(=O)=O)cc3)n2)cc1 (stereo not drawn) | nt | 3 | 10 | nt | 14 | 3 | nt | nt
CCc1ccc(S(=O)(=O)Nc2ccc(-c3ccc4nncn4n3)cc2)s1 | 7 | -6 | -11 | 9 | 42* | -5 | 0 | -40
CN(Cc1cn[nH]c1-c1ccc2c(c1)OCO2)C1CCOCC1 | -1 | -11 | -7 | 0 | 1 | 4 | nt | nt
Cc1ccc2c(c1)c1c3n2CCN(C(=O)CN2CCN(C)CC2)C3CCC1 (stereo not drawn) | -14 | -3 | -10 | -42 | -2 | 12 | nt | nt
COc1ccc2nc(-c3cccc(N)c3)[nH]c2c1 | -8 | 36 | -6 | -59 | -59 | -11 | nt | nt
O=C(N=C1SC2CS(=O)(=O)CC2N1c1ccc(Cl)c(Cl)c1)C1CCCO1 (stereo not drawn) | -11 | -16 | 4 | 0 | 8 | 4 | nt | nt
